According to article PMC7819943, “Rice protein-binding microarrays: a tool to detect cis-acting elements near promoter regions in rice”:
The full ranking holds about 35,000 sequences; the median of “fluorescence intensity (a.u.)” is about 10,000, and the highest 2% start at about 52,000. The sample as a whole holds a higher share of the highest values than the screen did.

Molecular target: T1, OsWOX13 (Oryza sativa, UniProt Q5QMM3 1-267)
T1 sequence: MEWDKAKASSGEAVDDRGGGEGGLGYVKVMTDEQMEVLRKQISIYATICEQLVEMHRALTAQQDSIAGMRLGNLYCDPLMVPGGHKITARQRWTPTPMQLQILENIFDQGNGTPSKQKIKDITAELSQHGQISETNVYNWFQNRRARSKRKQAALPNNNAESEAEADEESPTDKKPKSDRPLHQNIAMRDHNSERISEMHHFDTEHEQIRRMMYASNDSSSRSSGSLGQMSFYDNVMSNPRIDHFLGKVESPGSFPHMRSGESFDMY
Assay: protein-binding microarray (RPBM); PBS, 2% BSA, 51.3 ng/ul salmon testes DNA, 50 uM zinc acetate, 200 nM TF, 25 C, 1 h; high values mean tight binding
Details: protein: recombinant; tags: N-terminal polyhistidine and DsRed monomer fusion (pET32a); label: CyDye5-dUTP incorporated in the synthesized complementary strand; 3' TTTTT single-stranded linker to array surface; dsDNA, one strand shown
Method in brief: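 The binding signal is fluorescence intensity per feature, in arbitrary units, read on an Axon 4000B scanner. Polyhistidine- and DsRed-tagged transcription factors (N-terminal fusions) from E. coli BL21-CodonPlus were purified on Ni–NTA and applied at 200 nM for 1 h at 25 °C to a double-stranded, BSA-blocked custom Agilent array in buffer with 50 µM zinc acetate.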

In order of rising binding signal:
1. ACCAGGAAGTCATAAATTAATGGATCGAATATGACCTGCTCGGAGTCACCTAGTGCAG  3160 fluorescence intensity (a.u.)
2. TGGCCGGTGATTTACCGTACTAGTGATGTATGCGTGCAAACGGAGTCACCTAGTGCAG  3650 fluorescence intensity (a.u.)
3. TCTAAACATATCCAGATAAATTATTCTGAGATGAGTCTCACGGAGTCACCTAGTGCAG  3670 fluorescence intensity (a.u.)
4. CTTTAGTCTCTGACACTAATTTAGAGTATTAAATATAGACCGGAGTCACCTAGTGCAG  3810 fluorescence intensity (a.u.)
5. TGGAGGGATTTGATTTGGAAAGGATTTGGATTCGGGATTGCGGAGTCACCTAGTGCAG  3870 fluorescence intensity (a.u.)
6. TTGTAGATTTATACCTGTCCTAATCAGAGTATACTGTATTCGGAGTCACCTAGTGCAG  3990 fluorescence intensity (a.u.)
7. ATCCGTCATCTGATTTAATCTCATACGTCCGCTATCCTCCCGGAGTCACCTAGTGCAG  4210 fluorescence intensity (a.u.)
8. GTGTGTGATGGGTTAATCGATGTGCTATGTTATTGGTTTCCGGAGTCACCTAGTGCAG  5310 fluorescence intensity (a.u.)
9. ACCCCGAGCTGATTATCTCTGAACGTACGATCAAGCCGTCCGGAGTCACCTAGTGCAG  6180 fluorescence intensity (a.u.)
10. TCGAAAATTGGTTTTGTTAATATACTAGGACTGATTTCAGCGGAGTCACCTAGTGCAG  6190 fluorescence intensity (a.u.)
11. ACGATCAAATTTAGACATGGAAACTCGTGACTGTGCTTATCGGAGTCACCTAGTGCAG  6550 fluorescence intensity (a.u.)
12. AAATCAATTACTAGTGCGCGGTTTGTTGAGGAAAAGGCAACGGAGTCACCTAGTGCAG  6960 fluorescence intensity (a.u.)
13. GCTAATTTGGGCACCATATTGGGCCTGATTTTGGTAAACACGGAGTCACCTAGTGCAG  6980 fluorescence intensity (a.u.)
14. GAGATAAATGATCAACTAGTCCGTGAATTTGACACCGATGCGGAGTCACCTAGTGCAG  7110 fluorescence intensity (a.u.)
15. CTCAGCCTGATTAATCGGAGATAATGAGTCTACGAATTTGCGGAGTCACCTAGTGCAG  9790 fluorescence intensity (a.u.)
16. CCTGATTTCTAAAGAAAGCCGTCCGGTTTTAACTGAGTCTCGGAGTCACCTAGTGCAG  10100 fluorescence intensity (a.u.)
17. ATTCCAATTGATTTTAGTTAGTTTTCATACATAGTTAACACGGAGTCACCTAGTGCAG  10900 fluorescence intensity (a.u.)
18. TATTTTGGACCCATGATAGATTGATTTAGAACATGCGGAGCGGAGTCACCTAGTGCAG  11400 fluorescence intensity (a.u.)
19. GTTAATTTTGTGAAATATGTTTGCTGGTTAGTGAATTGTACGGAGTCACCTAGTGCAG  12400 fluorescence intensity (a.u.)
20. GGGAGAGGTGATGAGTGATTGGAGTAGAGGGGAGATGAGGCGGAGTCACCTAGTGCAG  12600 fluorescence intensity (a.u.)
21. GTTACTGCATGATTTGCTAGATGTATTTTATGACAACAGACGGAGTCACCTAGTGCAG  12900 fluorescence intensity (a.u.)
22. TGTTGTGATTGGTTGAGAAATGTGGGTATGTGAGAAAATACGGAGTCACCTAGTGCAG  15200 fluorescence intensity (a.u.)
23. TGTGGGATGGATTTGTGGTGATTGAGAGGGTTTGAAAGGGCGGAGTCACCTAGTGCAG  15700 fluorescence intensity (a.u.)
24. CTCCACTAATCTAAAATTTGTTTAATGGATCATTGCATCACGGAGTCACCTAGTGCAG  16000 fluorescence intensity (a.u.)
25. AGTGATGGCATTGACTGACTTGGGGAAGGAAACAATCGAGCGGAGTCACCTAGTGCAG  16000 fluorescence intensity (a.u.)
26. AATGAATGACTGTCACAGTTCGATGATGTGACTATATATGCGGAGTCACCTAGTGCAG  16600 fluorescence intensity (a.u.)
27. GGTTAATTATGCGAAAGAGAATCTTAATCCCAGGGGCTTTCGGAGTCACCTAGTGCAG  17600 fluorescence intensity (a.u.)
28. TACTAATTACTACTAACCGTTAAAAGTAGCCGCCGGTTAACGGAGTCACCTAGTGCAG  17800 fluorescence intensity (a.u.)
29. ATATATATAATTAGGATTGTTATATGCATAGGTTTGCATTCGGAGTCACCTAGTGCAG  18400 fluorescence intensity (a.u.)
30. TTCACGCTTGATTGGGCTGGGATTAAGGCCCATTTATACACGGAGTCACCTAGTGCAG  23500 fluorescence intensity (a.u.)
31. TTGCAAAACTGGCTTAATTGATTCCATATTTCCATTCCACCGGAGTCACCTAGTGCAG  32200 fluorescence intensity (a.u.)
32. ACAACCAACTGATTGAAGACGTCCACGTGCTTCCTAAGATCGGAGTCACCTAGTGCAG  35200 fluorescence intensity (a.u.)
33. AAGATTTAATTGTTACGAACACAACGGCGTAATCGGATCGCGGAGTCACCTAGTGCAG  36000 fluorescence intensity (a.u.)
34. TTGTGATTTGTTAGAATTGTATTTTACAATGTGTAGTATGCGGAGTCACCTAGTGCAG  39800 fluorescence intensity (a.u.)
35. GATGATTGACTTATTATGCTATAATAATATGCTGAATGAACGGAGTCACCTAGTGCAG  40600 fluorescence intensity (a.u.)
36. TTGGCGATTGATTGGGGAAAGGAAACTTTGCTAGGTCAATCGGAGTCACCTAGTGCAG  53500 fluorescence intensity (a.u.)
37. GTGTGATTTGCTAATTGGGTTTGTTATGAAGCTGGTTATCCGGAGTCACCTAGTGCAG  54000 fluorescence intensity (a.u.)
38. GTTTGATTGGAGCAATGTCTCAATGGGTGAGAAGATGAGGCGGAGTCACCTAGTGCAG  54300 fluorescence intensity (a.u.)
39. ATGACTGATTTATGACAGCCGTGCATGTGTATTTGTGTACCGGAGTCACCTAGTGCAG  55500 fluorescence intensity (a.u.)
40. ATGATTGATTTGGGTAACATACCAAACACCAAACAGTTCACGGAGTCACCTAGTGCAG  56600 fluorescence intensity (a.u.)
41. ATGATGATTGACTTATGTGAATATATTGTCTATATATGCACGGAGTCACCTAGTGCAG  60300 fluorescence intensity (a.u.)
42. ACTGATTGATTTGGAAGGAGAGAAATACTATGTTGGGTTTCGGAGTCACCTAGTGCAG  63700 fluorescence intensity (a.u.)
